Results from PubChem BioAssay AID1159580 (chemical genetic matrix, 2015).
Where “and” joins values, the source holds several entries; their conditions need not be identical. Equal values may be shown once. Hit rate of the full screen: of about 5,500 compounds, about 2,000 (36%) were called active. Inconclusive results (about 18%) are left out. Cut-off read from the data, not from the text of the source: active = normalized growth mostly below about 0.91 (no sharp cut-off); inconclusive = no clear call, values can overlap the other calls; inactive = mostly above about 0.92. The list shows a part of the results.

Assay: chemical genetic growth profiling, strain panel (AID 1159580);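 note: tested at 20 µM; growth read once vehicle control cultures reached saturation at 30 °C; 1 = growth at the plate median or of vehicle wells; lower values mean less growth of the strain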
Settings: growth OD

Measured: normalized growth

NC(CO)C(=O)NNCc1ccc(O)c(O)c1O (configuration not stated)
active: S. cerevisiae deletion strains, locus YMR058W, strain fet3, stronger effect = lower value 0.688 | S. cerevisiae deletion strains, locus YNL209W, strain ssb2, stronger effect = lower value 0.9
inactive: S. cerevisiae deletion strains, locus YJR066W, strain TOR1, stronger effect = lower value 0.99 | S. cerevisiae deletion strains, locus YJR075W, strain HOC1, stronger effect = lower value 1.01 and 0.944 | S. cerevisiae deletion strains, locus YKL009W, strain mrt4, stronger effect = lower value 0.973 | S. cerevisiae deletion strains, locus YKL068W, stronger effect = lower value 1.01 | S. cerevisiae deletion strains, locus YKL085W, strain MDH1 (second series), stronger effect = lower value 1 | S. cerevisiae deletion strains, locus YKL085W, strain MDH1, stronger effect = lower value 1 | S. cerevisiae deletion strains, locus YKL160W, strain elf1, stronger effect = lower value 1.02 | S. cerevisiae deletion strains, locus YKR001C, strain vps1, stronger effect = lower value 0.986 | S. cerevisiae deletion strains, locus YKR026C, strain gcn3, stronger effect = lower value 0.991 | S. cerevisiae deletion strains, locus YKR091W, strain srl3, stronger effect = lower value 0.993 | S. cerevisiae deletion strains, locus YLL001W, strain dnm1, stronger effect = lower value 1.03 | S. cerevisiae deletion strains, locus YLL026W, stronger effect = lower value 1.02 | S. cerevisiae deletion strains, locus YLL041C, strain sdh2, stronger effect = lower value 1 | S. cerevisiae deletion strains, locus YLR027C, strain aat2, stronger effect = lower value 1.01 | S. cerevisiae deletion strains, locus YLR039C, strain RIC1, stronger effect = lower value 1.01 | S. cerevisiae deletion strains, locus YLR058C, strain SHM2, stronger effect = lower value 1.01 | S. cerevisiae deletion strains, locus YLR102C, strain apc9, stronger effect = lower value 0.983 | S. cerevisiae deletion strains, locus YLR113W, strain HOG1, stronger effect = lower value 1.1 | S. cerevisiae deletion strains, locus YLR221C, strain rsa3, stronger effect = lower value 0.951 | S. cerevisiae deletion strains, locus YLR258W, strain gsy2, stronger effect = lower value 0.974 | S. cerevisiae deletion strains, locus YLR262C, strain YPT6 (second series), stronger effect = lower value 0.915 | S. cerevisiae deletion strains, locus YLR262C, strain YPT6, stronger effect = lower value 1.04 | S. cerevisiae deletion strains, locus YLR268W, strain sec22, stronger effect = lower value 0.984 | S. cerevisiae deletion strains, locus YLR320W, strain mms22, stronger effect = lower value 0.987 | S. cerevisiae deletion strains, locus YLR330W, strain CHS5, stronger effect = lower value 1.01 | S. cerevisiae deletion strains, locus YLR342W, strain FKS1 (second series), stronger effect = lower value 1.06 | S. cerevisiae deletion strains, locus YLR342W, strain FKS1, stronger effect = lower value 1.01 | S. cerevisiae deletion strains, locus YLR357W, strain rsc2, stronger effect = lower value 0.911 | S. cerevisiae deletion strains, locus YLR370C, strain arc18, stronger effect = lower value 0.995 | S. cerevisiae deletion strains, locus YLR371W, strain rom2, stronger effect = lower value 0.991 | S. cerevisiae deletion strains, locus YLR384C, strain iki3, stronger effect = lower value 1 | S. cerevisiae deletion strains, locus YLR418C, strain cdc73, stronger effect = lower value 0.98 | S. cerevisiae deletion strains, locus YML016C, strain PPZ1, stronger effect = lower value 1.01 | S. cerevisiae deletion strains, locus YML032C, strain rad52, stronger effect = lower value 0.993 | S. cerevisiae deletion strains, locus YML120C, strain ndi1, stronger effect = lower value 1.01 | S. cerevisiae deletion strains, locus YML124C, strain tub3, stronger effect = lower value 0.996 | S. cerevisiae deletion strains, locus YMR078C, strain ctf18, stronger effect = lower value 0.992 | S. cerevisiae deletion strains, locus YMR125W, strain sto1, stronger effect = lower value 1.01 | S. cerevisiae deletion strains, locus YMR129W, stronger effect = lower value 0.992 | S. cerevisiae deletion strains, locus YMR205C, strain PFK2, stronger effect = lower value 1.07 | S. cerevisiae deletion strains, locus YMR223W, strain ubp8, stronger effect = lower value 1.01 | S. cerevisiae deletion strains, locus YMR231W, strain pep5, stronger effect = lower value 0.991 | S. cerevisiae deletion strains, locus YMR307W, strain GAS1, stronger effect = lower value 1 and 0.976 | S. cerevisiae deletion strains, locus YNL067W, strain RPL9B, stronger effect = lower value 0.984 | S. cerevisiae deletion strains, locus YNL071W, strain lat1, stronger effect = lower value 1.01 | S. cerevisiae deletion strains, locus YNL153C, strain GIM3, stronger effect = lower value 1 | S. cerevisiae deletion strains, locus YNL175C, strain NOP13, stronger effect = lower value 0.988 | S. cerevisiae deletion strains, locus YNL183C, strain NPR1, stronger effect = lower value 0.99 | S. cerevisiae deletion strains, locus YNL197C, strain WHI3, stronger effect = lower value 0.935 | S. cerevisiae deletion strains, locus YNL224C, strain SQS1, stronger effect = lower value 1.01 | S. cerevisiae deletion strains, locus YNL233W, strain BNI4, stronger effect = lower value 0.998 | S. cerevisiae deletion strains, locus YNL248C, strain rpa49, stronger effect = lower value 0.946 | S. cerevisiae deletion strains, locus YNL250W, strain rad50, stronger effect = lower value 0.983 | S. cerevisiae deletion strains, locus YNL271C, strain bni1, stronger effect = lower value 1 | S. cerevisiae deletion strains, locus YNL298W, strain CLA4, stronger effect = lower value 0.988 | S. cerevisiae deletion strains, locus YNL307C, strain MCK1, stronger effect = lower value 0.982 | S. cerevisiae deletion strains, locus YNL322C, strain KRE1 (second series), stronger effect = lower value 0.999 | S. cerevisiae deletion strains, locus YNR049C, strain mso1, stronger effect = lower value 0.99 | S. cerevisiae deletion strains, locus YNR052C, strain pop2, stronger effect = lower value 1.01 | S. cerevisiae deletion strains, locus YOL012C, strain htz1 0.788 | S. cerevisiae deletion strains, locus YOL147C, strain pex11, stronger effect = lower value 0.98 | S. cerevisiae deletion strains, locus YOR001W, strain rrp6, stronger effect = lower value 1.03 | S. cerevisiae deletion strains, locus YOR061W, strain CKA2, stronger effect = lower value 1.01 | S. cerevisiae deletion strains, locus YOR069W, strain VPS5, stronger effect = lower value 1 | S. cerevisiae deletion strains, locus YOR070C, strain gyp1, stronger effect = lower value 0.972 | S. cerevisiae deletion strains, locus YOR080W, strain dia2, stronger effect = lower value 1.01 | S. cerevisiae deletion strains, locus YOR083W, strain WHI5 (second series), stronger effect = lower value 0.978 | S. cerevisiae deletion strains, locus YOR083W, strain WHI5, stronger effect = lower value 0.986 | S. cerevisiae deletion strains, locus YOR106W, strain vam3, stronger effect = lower value 0.948 | S. cerevisiae deletion strains, locus YOR136W, strain idh2, stronger effect = lower value 0.97 | S. cerevisiae deletion strains, locus YOR144C, strain elg1, stronger effect = lower value 0.987 | S. cerevisiae deletion strains, locus YOR184W, strain ser1, stronger effect = lower value 0.993 | S. cerevisiae deletion strains, locus YOR231W, strain MKK1, stronger effect = lower value 1.07 | S. cerevisiae deletion strains, locus YOR265W, strain rbl2, stronger effect = lower value 0.996 | S. cerevisiae deletion strains, locus YOR270C, strain vph1, stronger effect = lower value 0.996 | S. cerevisiae deletion strains, locus YOR290C, strain snf2, stronger effect = lower value 0.957 | S. cerevisiae deletion strains, locus YOR316C, strain cot1, stronger effect = lower value 0.991 | S. cerevisiae deletion strains, locus YPL051W, strain arl3, stronger effect = lower value 0.973 | S. cerevisiae deletion strains, locus YPL055C, strain LGE1, stronger effect = lower value 1.01 and 0.959 | S. cerevisiae deletion strains, locus YPL078C, strain atp4, stronger effect = lower value 1.02 | S. cerevisiae deletion strains, locus YPL106C, strain sse1, stronger effect = lower value 0.936 | S. cerevisiae deletion strains, locus YPL240C, strain hsp82, stronger effect = lower value 0.991 | S. cerevisiae deletion strains, locus YPL241C, strain CIN2, stronger effect = lower value 1.01 | S. cerevisiae deletion strains, locus YPL256C, strain CLN2, stronger effect = lower value 1.09 | S. cerevisiae deletion strains, locus YPR119W, strain clb2, stronger effect = lower value 0.999 | S. cerevisiae deletion strains, locus YPR141C, strain kar3, stronger effect = lower value 0.987 | S. cerevisiae deletion strains, locus YPR163C, strain tif3, stronger effect = lower value 0.991 | S. cerevisiae deletion strains, locus YPR167C, strain met16, stronger effect = lower value 0.994 | S. cerevisiae deletion strains, strain wtn01, stronger effect = lower value 1.02 | S. cerevisiae strains, strain wild type, stronger effect = lower value 1
